Measurements as given in PubChem BioAssay (Tox21).
Where “and” joins values, the source holds several entries; their conditions need not be identical. Equal values may be shown once. Inconclusive results are not listed. Where a call stands in place of a potency, no number is given. Some structures have more than one record in an assay (separate samples or runs), and their calls can disagree. Calls of active or inactive are those of the source. Calls follow the shape of the dose curve; as a rule, active = well fitted activation curve with a large enough effect in the repeat runs; inconclusive = weak or mixed curves; inactive = flat fitted curve, though single readings scatter.

Test: A CellTox Green Cytotoxicity Assay to monitor cytotoxicity in HEK293 cells - 32 hour (AID 1224881); also: nearly all actives have a fitted effect of over 40% in size
Settings: CellTox Green fluorescence; series mostly up to 76.8 µM
Text: National Center for Advancing Translational Sciences [NCATS]
NIH Chemical Genomics Center [NCGC]
U.S. Environmental Protection Agency [EPA]
National Institutes of Environmental Health Sciences [NIEHS]
National Toxicology Program [NTP]
Cell-based models are critical for drug discovery. Determining the natural cytotoxic effects resulting from test compounds is an essential research activity. A CellTox Green Cytotoxicity Assay to monitor cytotoxicity in real time of continues cell culture during 40 hours of the compound treatment was used to screen Tox21 10K library compounds in Hek293 cells. CellTox Green Cytotoxicity Assay is a nonlytic, homogeneous, biofluorescent method to measure cytotoxicity in cell culture after experimental manipulation. The assay system uses a proprietary asymmetric cyanine dye that is excluded from viable cells but preferentially stains the dead cell's DNA. […] Viable cells produce no appreciable increases in fluorescence. Therefore, the fluorescence signal produced by the binding interaction with dead cell DNA is proportional to cytotoxicity.
The mixture of Hek293 cell suspension and reagents were dispensed at 600cells/6 ul/well in 1536-well tissue culture treated black solid bottom plates using a Multidrop dispenser. After the assay plates were incubated at a 37 C/5% CO2 incubator for 5 hours, 23 nL of compounds dissolved in DMSO, positive and negative controls was transferred to the assay plate by a pintool work station. The plates were incubated at 37 C for 40 hours. The fluorescence intensity were measured at 0h, 8h, 16h, 24h, 32h and 40h time points using ViewLux plate reader during compound treatment.
Potency is read from the fitted curve at half-maximal effect.

Compound | Potency
Cc1ccc(C)c(C)c1 | inactive
O=C(Oc1ccccc1)c1ccc(O)cc1 | inactive
CC[Si](OC(C)=O)(OC(C)=O)OC(C)=O | inactive
ClC1=C(Cl)C(Cl)(Cl)C(Cl)=C1Cl | 17.5 µM (active) and 34.7 µM (active)
CCCCNC(N)=O | inactive
CS(=O)(=O)Nc1ccc([N+](=O)[O-])cc1Oc1ccccc1 | inactive
CCOC(=O)/C=C\C(=O)OCC | inactive
CC1=C(CC(=O)O)c2cc(F)ccc2/C1=C\c1ccc(S(C)=O)cc1 (stereo not given) | inactive
C=CC(=O)OCCCCCCCC(C)C | inactive
CC(C)NCC(O)COc1cccc2ccccc12 (stereo not given) | inactive
CCCCC(CC)C(=O)OCCOCCOCCOC(=O)C(CC)CCCC (stereo not given) | inactive
Nc1cc(-c2ccncc2)c[nH]c1=O | inactive
CCCCCCOC(C)=O | inactive
CCCCOCCO | inactive
NS(=O)(=O)c1cc2c(cc1Cl)NC=NS2(=O)=O | inactive
CC(C)n1c(/C=C/[C@@H](O)C[C@@H](O)CC(=O)O)c(-c2ccc(F)cc2)c2ccccc21 | inactive
Cc1ccc(N)c(S(=O)(=O)O)c1 | inactive
CCC(C)C=O (stereo not given) | inactive
CCCCC(CC)COC(C)=O (stereo not given) | inactive
OCCOCCOCCOCCO | inactive

Compound | Potency
CCCCCCCCCCCCN | inactive and 43.6 µM (active)
Clc1cc(Cl)c(Cl)cc1Cl | inactive
CN(CCOc1ccc(CC2SC(=O)NC2=O)cc1)c1ccccn1 (stereo not given) | inactive
C=C(C)C(=O)OCCCCCCCCCCCC | inactive
Cn1c([N+](=O)[O-])cnc1COC(N)=O | inactive
C/C=C(C)/C=C/C=C(C)C | inactive
O=[N+]([O-])C(CO)(CO)CO | inactive
CN(C)c1ccc(C(=N)c2ccc(N(C)C)cc2)cc1 | inactive
CCOC(=O)[C@H](CCc1ccccc1)N[C@@H](C)C(=O)N1Cc2ccccc2C[C@H]1C(=O)O | inactive
CCOC(=O)C1OC1c1ccccc1 (stereo not given) | inactive
COC(=O)c1ccc(C(=O)OC)cc1 | inactive
CCCCCCCCCC(=O)O | inactive
CC1=CC[C@H]2C[C@@H]1C2(C)C | inactive
C=C1C2CCC(C2)C1(C)C (stereo not given) | inactive
O=C1CCCCC1 | inactive
CC(=O)[C@@]1(O)CC[C@H]2[C@@H]3CCC4=CC(=O)CC[C@]4(C)[C@H]3CC[C@@]21C | inactive
Nc1c(S(=O)(=O)O)cc(Br)c2c1C(=O)c1ccccc1C2=O | inactive
S=c1nc[nH]c2nc[nH]c12 | inactive
CN(C)c1cccc(O)c1 | inactive
C[C@@H](O)[C@H]1C(=O)N2C(C(=O)O)=C(S[C@@H]3CN[C@H](C(=O)N(C)C)C3)[C@H](C)[C@H]12 | inactive
